# Compound activity: PubChem, National Center for Advancing Translational Sciences (NCATS)
# p53ts 32C tox = kills p53ts cells at the permissive temperature. H1299-p53A138V at 32C, ATP luminescence viability, 24 h. Potency, µM (highest dose often 46.1 µM), for the others: at the highest dose activity change, negative = cytotoxicity, actives largely listed as cytotoxic. 130,000 tested, 0.93% active. AID 924;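 further: 0% = DMSO and -100% = full killing by reference compound; nearly all actives have a fitted effect of over 55% in size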
#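 Viability by ATPlite luminescence after 24 h compound treatment (up to 46 uM) at the permissive 32C. Cells are H1299 carrying p53 A138V. Scale runs from DMSO basal to 100 uM tamoxifen as full kill; AC50 from Hill fits.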
# Imprint erasure = genomic imprint erasure induction. mouse ES Peg3-LacZ reporter, beta-gal luminescence, 40 h. Potency, µM (series often up to 60.7 µM), without a hit: at the highest dose activity change, positive = activation, usual class: activators. AID 1948. 110,000 tested, 0.02% active
#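 Each well holds 300 Peg3LacZ-Neo (maternal) female ES cells incubated 40 h at 37C, 5% CO2. LacZ is measured by BetaGlo luminescence, with AC50 and maximum efficacy derived from dose-response curves.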
# p53ts 39C tox = cytotoxicity in p53ts cells at nonpermissive temperature. H1299-p53A138V viability at 39C, ATP luminescence, 24 h. AID 902. 130,000 tested, 1.5% active. Potency, µM (series often up to 46.1 µM), inactives show top-dose activity change, negative = cell killing, usual class: cytotoxic; further: on the % scale 0 is the no-effect control and ±100 the full control effect; nearly all actives have a fitted effect of over 55% in size
# IkB signaling = IkB pathway inhibition in ABC-DLBCL cells | ABC-DLBCL IkBa-CBG/CBR dual luciferase ratio, 4 h; response scale: scaled: untreated 0%, proteasome inhibitor 100% | AID 445 | Potency, µM (doses to about 57.1 µM), for inactives: at the top dose IkBa stabilization activation | 110,000 tested, 0.04% active; active means well fitted curve in the direction sought with a large enough effect in the signal ratio, not every such curve was filed as active; inconclusive means small, poorly fitted or top-dose-only effect, or a change in a side signal; the % refers to the signal ratio;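 further: the direction sought is a rising ratio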
#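 In this assay, an IκBα–CBG68 fusion accumulates when IKK-driven degradation is blocked; native CBR normalizes for cell number. OCI-Ly3 cells were treated 4 h with compound and doxycycline, then green and red light read after Chroma-Glo addition.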
# Starred values were filed as active, the others as inactive; ? = inconclusive; . = no result shown; ! = a repeat was not active; [ ] = dose if it differs, or a comment. A selection: hits, their analogues and other compounds. The true share with any hit is near 1.7%. Unless noted, the call rests on the fitted dose curve; in most records, active means well fitted curve in the direction sought with a large enough effect; inconclusive means small, poorly fitted or top-dose-only effect, or another doubt; inactive means no such curve, though single readings can be large; an effect the other way counts as inactive or inconclusive. Potency means the concentration at half of the fitted maximal effect.
SMILES,p53ts 32C tox,Imprint erasure,p53ts 39C tox,IkB signaling
O=C1OC2(CCCCC2)OC(=O)C1=CNc1ccc2c(c1)OCO2,2.9%,-2.1%,1.4%,1.8%
O=C1/C(=C/Nc2ccc3c(c2)OCO3)CCc2ccccc21,3.98µM*,-95.1%,6.31µM*,?
CCOC(=O)c1ccc(NC(=O)CC2NCCNC2=O)cc1 (stereo unspecified),-3.7%,-3.9%[10.9 µM],-6.4%,-1.7%
CC(CNC(=O)c1ccc2c(c1)nc1n2CCCCC1)c1ccccc1 (stereo unspecified),?,-12.3%[10.9 µM],12.6µM*,?
Cn1c(CSCc2ccc(F)cc2)nnc1SCC(=O)Nc1nccs1,9.2%,-19.9%,8.7%,2.7%
CCc1nnc(NC(=O)c2nc(S(=O)(=O)Cc3cccc(C)c3)ncc2Cl)s1,?,-25.0%[10.9 µM],5.01µM*,5.0%
Oc1ccc(/C=C/c2cc(O)cc(O)c2)cc1,10µM*!,-39.1%,6.31µM*,0.3%
CCC(C)S(=O)(=O)c1oc(-c2ccc(F)cc2)nc1S(=O)(=O)c1ccc(F)cc1 (stereo unspecified),3.98µM*,-38.6%[10.9 µM],3.16µM*,?
COc1ccc(NC(=O)c2cc3ccccc3o2)cc1,15.8µM*,-40.7%,15.8µM*,?
CC[C@@H](C)[C@H]1O[C@]2(CC[C@@H]1C)C[C@@H]1C[C@@H](C/C=C(\C)[C@@H](O[C@H]3C[C@H](OC)[C@@H](O[C@H]4C[C@H](OC)[C@@H](O)[C@H](C)O4)[C@H](C)O3)[C@@H](C)/C=C/C=C3\CO[C@@H]4[C@H](O)C(C)=C[C@@H](C(=O)O1)[C@]34O)O2,.,-33.1%,.,.
COc1ccc(-c2cc(C(F)(F)F)nc(S(=O)(=O)CCC(=O)N3CCOCC3)n2)cc1,5.01µM*,-1.1%,?,-2.6%
CCc1cccc(C)c1NC(=O)Cn1nc(C)n2cccc2c1=O,-4.4%,-7.8%[10.9 µM],12.6µM*,?
COc1ccc(/C=C/C(=O)c2cccs2)cc1OC,12.6µM*,5.2%,15.8µM*,.
O=C1Nc2ccccc2/C1=N\c1sc2c(c1C(=O)Nc1ccccc1)CCCC2,15.9%,.,4.1%,.
COc1ccc(O)c(C(=O)CC(=O)c2ccc(F)cc2)c1,6.31µM*,-92.2%,6.31µM*,?
CCOC(=O)OCC1OC(C#Cc2ccc(C(C)(C)C)cc2)C=CC1OC(=O)OCC (stereo unspecified),5.8%[9.22 µM],.,-1.7%[9.22 µM],.
CCCn1cc(S(=O)(=O)c2ccccc2)c(=O)c2cc(F)c(N3CCCCCC3)cc21,1.3%,.,.,.
CCc1ccc(-c2nc(CN3CCCC(C(=O)NCc4ccc(C)cc4)C3)c(C)o2)cc1 (stereo unspecified),-5.6%,-6.8%[10.9 µM],-20.2%,?
COC(=O)c1cccc(NC(=O)c2cccc(OC)c2)c1,?,-85.7%,?,3.4%
CC1CCC2C(=O)N3C(CCC(C)[C@@H]3c3ccc(Br)cc3)C(=O)N2C1c1ccc(Br)cc1 (stereo partly specified),-4.9%[9.22 µM],.,-17.0%[9.22 µM],.
Cc1ccc(NC(=O)c2ccccc2O)cc1,14.1µM*,-65.3%,10µM*,?
Cc1ccc2[nH]cc(C(c3ccccc3)c3cccs3)c2c1 (stereo unspecified),?,10.5%[10.9 µM],?,?
Cn1cc(C(=O)c2ccccc2)cc1-c1nc2ccccc2n1C,3.4%,-12.8%,-7.1%,?
O=C(CCS(=O)(=O)c1nc(-c2cccs2)cc(C(F)(F)F)n1)Nc1cc(Br)ccc1O,?,-33.1%[10.9 µM],7.94µM*,?
Cc1c(C(=O)Nc2ccc(-c3nnc4n3CCCCC4)cc2)oc2c1ccc1ccccc12,1µM*,.,-24.5%,.
SMILES,p53ts 32C tox,Imprint erasure,p53ts 39C tox,IkB signaling
CCc1nnc(NC(=O)c2cccc(OC)c2)s1,12.6µM*,-62.4%,?,4.5%
CN(C)c1ccc2nc3ccc(=[N+](C)C)cc-3sc2c1,-4.7%[1.84 µM],-37.7%,3.16µM*,-0.4%
CCc1ccc2oc(-c3cc(N=Cc4cccc(OC)c4O)ccc3O)nc2c1,10µM*,-73.0%,10µM*,?
CCc1ccccc1NC(=O)CSc1nnc(-c2cc(OC)c(OC)c(OC)c2)o1,3.6%,24.4%[10.9 µM],?,-0.9%
Cc1cccc(-c2nc3nc(C)cc(NCc4ccccc4Cl)n3n2)c1,0.0%,-6.7%[10.9 µM],0.5%,?
CCc1ccc(C(=O)c2cn(CC(=O)Nc3ccc4c(c3)OCO4)c3cc(OC)c(OC)cc3c2=O)cc1,2.3%,-8.2%[10.9 µM],-11.5%,?
Cc1nnc(SCC(=O)NCc2ccccc2F)c2nn(-c3ccc(Cl)cc3)c(C)c12,-20.4%,-10.4%[10.9 µM],42.7%,7.4%
O=C(Nc1ccccc1)c1ccc(Cc2nc3ccccc3[nH]2)cc1,-5.5%,.,-6.1%,.
Cc1cc2nc(-c3ccc(SCC(=O)N4CCOCC4)nc3)[nH]c2cc1C,6.31µM*,-27.1%,7.94µM*,?
COc1ccc(CNC(=O)Cn2ccc3cc(S(=O)(=O)N4CCCC4)ccc32)c(OC)c1,-7.8%,-4.9%[10.9 µM],-11.6%,?
Cc1ccc(-n2c(C)cc(C3N=C(N)Nc4nc5ccccc5n43)c2C)c(C)c1 (stereo unspecified),?,-52.0%,20µM*,?
Cc1ccc(-c2nnc(SCC(=O)NCc3ccccc3)o2)cc1,6.8%,-6.6%[10.9 µM],-10.5%,0.0%
CSc1ccc(CCNC(=O)c2ccc3c(c2)nc2n3CCCCC2)cc1,-8.9%,-15.0%[10.9 µM],-11.8%,?
Cc1ccnc(Nc2nc3ccccc3o2)n1,5.01µM*,-91.2%,7.94µM*,?
COC(=O)C1=C(NC(=O)c2cccc(OC)c2)CCS1,-6.0%,-26.4%,-12.1%,2.3%
c1ccc(Nc2nc(-c3cccs3)cs2)nc1,12.6µM*,-88.3%,?,?
COc1ccc(-c2cn3nc(SCC(=O)Nc4cccc(C)c4C)ccc3n2)cc1,-15.5%,-11.3%[10.9 µM],15.8µM*,1.2%
Nc1ncnc2c1ncn2C1OC(CO)C(O)C1O (stereo unspecified),17.9%,6.3%,0.0%,.
N#Cc1ccc(CN2CCC3(CC2)CCN(C(=O)c2ccco2)CC3)cc1,-14.4%,.,-13.6%,2.9%[11.4 µM]
CC(C)(C)c1ccc(-c2nc(SCCOc3ccc(Cl)cc3)n3[nH]c(=O)cc3n2)cc1,?,4.4%[10.9 µM],?,16.1%
Cc1ccc(-n2ncc(C(=O)NCc3ccccc3C)c2-n2cccc2)cc1,12.6%,10.0%[10.9 µM],-7.5%,?
Cc1cc(C(=O)CSc2nncs2)c(C)n1-c1c(C)n(C)n(-c2ccccc2)c1=O,8.2%,-0.9%,-15.6%,0.1%
Cc1cc2c(nc1C)CCCCN2C[C@H](C)O/N=C1/[C@H]2O[C@@H]2[C@@H](O)[C@H]2[C@H]1CCn1c(=O)n(-c3ccccc3)c(=O)n12,9.9%[9.22 µM],.,?,.
COc1ccc(/C=C/C(=O)Nc2cccc(F)c2)cc1,10µM*,-44.1%[10.9 µM],7.94µM*,?
C/C(=N/S(=O)(=O)c1ccc(Cl)c(Cl)c1)OCC(C)(C)C,4.6%[9.22 µM],9.6%[10.9 µM],-7.2%[9.22 µM],-0.1%[11.4 µM]
CCc1nnc(NC(=O)c2nc(S(=O)(=O)Cc3ccc(C)cc3)ncc2Cl)s1,15.8µM*,-31.4%[10.9 µM],6.31µM*,?
CN(CCc1ccc(Cl)c(Cl)c1)CCN1CCCCCC1,?,-22.3%,15.8µM*,-0.3%
COc1cccc2oc(-c3ccc(O)cc3)cc(=O)c12,6.31µM*,-86.4%,7.94µM*,2.3%[11.4 µM]
CCOc1ccccc1NS(=O)(=O)c1ccc2oc(=O)c3ncn(C)c3c2c1,?,3.2%[10.9 µM],20µM*,13.5%
CCOc1ccc2nc(N3CCN(C(=O)CS(=O)(=O)c4ccc(F)cc4)CC3)sc2c1,14.1µM*,-11.8%[10.9 µM],6.31µM*,?
